From PubChem BioAssay
IDE cell inh – inhibits human insulin-degrading enzyme in HEK cells; P14735; FAbetaB cleavage, fluorescence polarization; inhibition, % at 5.59 µM; hit rate 0.41% among 320,000; AID 434962;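 active means percent inhibition above the average of all tested compounds plus 3 SD, set per screening campaign, cut at about 16% in these data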;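 further: IDE supplied by intact live HEK cells; FP after avidin binding of uncleaved biotin substrate so inhibition keeps polarization high; 0% = DMSO wells and 100% = 60 µM reference IDE inhibitor Ii1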
GLD-1 RNA inh – GLD-1-TGE RNA interaction inhibition (C. elegans); purified GLD-1 + fluorescein TGE RNA, fluorescence polarization; AID 2280; inhibition, % at 5.96 µM; hit rate 0.44% among 320,000;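 active means percent inhibition above a per-plate cutoff, the plate mean of test compounds plus 3 SD, cut at about 30% in these data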;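 further: 0% = DMSO wells with GLD-1 and probe and 100% = wells lacking GLD-1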
Target sequence (Q17339 whole entry, looked up): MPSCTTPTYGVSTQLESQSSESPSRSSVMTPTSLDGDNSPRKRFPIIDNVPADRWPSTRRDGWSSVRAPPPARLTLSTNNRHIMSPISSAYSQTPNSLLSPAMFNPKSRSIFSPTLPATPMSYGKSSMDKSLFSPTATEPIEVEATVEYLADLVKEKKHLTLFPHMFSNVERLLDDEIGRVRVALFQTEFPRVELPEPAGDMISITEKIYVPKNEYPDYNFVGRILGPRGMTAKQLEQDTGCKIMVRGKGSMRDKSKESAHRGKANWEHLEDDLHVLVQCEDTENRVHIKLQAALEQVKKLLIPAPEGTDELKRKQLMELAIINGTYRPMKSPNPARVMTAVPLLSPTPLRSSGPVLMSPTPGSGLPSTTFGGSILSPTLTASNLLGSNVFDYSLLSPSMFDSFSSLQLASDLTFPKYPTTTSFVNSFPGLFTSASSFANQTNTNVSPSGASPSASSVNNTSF
MEX-5 binding – C. elegans MEX-5 TCR-2 RNA binding activity. Q9XUB2. MEX-5/FITC-TCR2 RNA binding, fluorescence polarization; hits give low values. activity score (negative = inhibition of binding), % at 10 µM. hit rate 0.38% among 300,000. AID 1832;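 active means inhibition past about -25% in most replicates, and total fluorescence under double the plate's negative control median, limit read from the data; inconclusive means replicates evenly split on the limit, or fluorescence at least double controls; inactive means too little inhibition in most replicates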;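 further: 0% = DMSO and -100% = 5 µM competing unlabeled TCR2 RNA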
MCL1-BIM inh – disrupts human MCL1 binding to BIM-BH3 peptide | GST-MCL1 / FITC-Bim-BH3 fluorescence polarization | inhibition, % at 10.9 µM | hit rate 0.68% among 320,000 | AID 2057;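 active means inhibition above the mean inhibition of all tested compounds plus 3 SD, set per campaign, cut at about 40% in these data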;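 further: 0% = DMSO wells and 100% = unlabeled Bim-BH3 peptide control; higher means more loss of mP so more displacement of Bim peptide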
BCLXL inh – blocks human Bcl-xL binding to Bim BH3 peptide; Q07817; inhibition, % at 10.9 µM; AID 2129; hit rate 0.7% among 320,000; GST-Bcl-xL / FITC-Bim BH3 peptide fluorescence polarization;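 active means inhibition above the mean of all tested compounds plus 3 SD, cutoff set per campaign, cut at about 30% in these data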;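 further: 0% = DMSO wells and 100% = unlabeled Bim-BH3 peptide competitor; inhibitors lower millipolarization by displacing the labeled peptide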
Target sequence (Q07817 whole entry, looked up): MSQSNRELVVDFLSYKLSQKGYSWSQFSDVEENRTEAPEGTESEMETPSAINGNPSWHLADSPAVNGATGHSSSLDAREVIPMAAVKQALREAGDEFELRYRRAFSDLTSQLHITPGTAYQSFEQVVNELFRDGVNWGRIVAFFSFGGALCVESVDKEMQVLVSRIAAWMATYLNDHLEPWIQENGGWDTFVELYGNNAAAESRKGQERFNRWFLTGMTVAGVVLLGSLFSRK
IDE cell activ – activators of human insulin-degrading enzyme in cells | P14735 | HEK cells, FAbeta-B cleavage, fluorescence polarization; 0% vehicle, 100% cell-free pure enzyme wells | activation, % at 5.96 µM | hit rate 0.073% among 340,000 | AID 493087;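 active means activation above the mean of all tested compounds plus 3 SD, set per screening campaign, cut at about 17% in these data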
Bcl-xL conf – counter-screen for MCL1 inhibitors: confirmation of human Bcl-xL inhibitors. shares compounds with MCL1-BIM inh. GST-Bcl-xL / FITC-Bim BH3 peptide FP binding. inhibition, % at 10.9 µM. hit rate 54% among 1,700. AID 2166;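 active means inhibition above a cutoff equal to the mean inhibition of all tested compounds plus 3 SD, cut at about 30% in these data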;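 further: 0% = DMSO wells and 100% = unlabeled Bim BH3 control peptide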
MCL1 inh confirm – confirmation of human MCL1 and BIM-BH3 interaction inhibitors; GST-MCL1 / FITC-Bim-BH3 fluorescence polarization; hit rate 61% among 1,700; inhibition, % at 10.9 µM; shares compounds with MCL1-BIM inh; AID 2168;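 active means inhibition above the average of all tested compounds plus 3 SD, cut at about 40% in these data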;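 further: 0% = DMSO wells and 100% = unlabeled Bim-BH3 control peptide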
The depositor's hits bear a star; ? = inconclusive; nt = no result given; + = active, no number. Only some compounds are listed: those with a hit (about 1.5% of all), similar ones and a draw of the others.

SMILES	IDE cell inh	GLD-1 RNA inh	MEX-5 binding	MCL1-BIM inh	BCLXL inh	IDE cell activ	Bcl-xL conf	MCL1 inh confirm
Cn1c(=O)c2nc3ccccc3nc2n(C)c1=O	3.2	9.7	-4.8	2.2	7.2	-1.7	nt	nt
COc1cc2c(ccc3cc(OC)c(OC)c(O)c32)cc1O	-4.0	4.5	4.1	78.2*	20.7	4.3	29.2	82.3*
COc1ccccc1CNC(=O)CCN1C(=O)c2ccccc2C1=O	-1.8	4.4	0.6	1.4	2.5	-2.8	nt	nt
O=C(O)C1Nc2c(Cl)cc(Cl)c(Cl)c2C2C=CCC12 (stereo not given)	4.9	14.5	-2.2	102.7*	65.3*	0.8	123.0*	167.7*
O=C1c2ccccc2C(=O)c2[nH]cnc21	nt	nt	?	nt	nt	1.7	nt	nt
COc1ccc(N2C(=O)CC(C#N)=C2N)cc1	0.6	0.7	-5.2	8.3	10.9	2.4	nt	nt
O=C(Nc1ccccn1)c1ccc(Br)c(S(=O)(=O)N2CCCCC2)c1	8.0	4.0	2.2	3.6	1.9	-6.4	nt	nt
CC1(C)CC(=O)C2=C(C1)OC(N)=C(C#N)C2c1ccccc1[N+](=O)[O-] (stereo not given)	15.5	119.4*	-80.1*	186.4*	164.6*	-6.1	93.4*	113.6*
CC1(C)CC(=O)C(C(c2ccc(F)cc2)C2C(=O)CC(C)(C)CC2=O)C(=O)C1	0.7	6.1	-2.1	0.9	-1.8	2.2	nt	nt
N#Cc1ccsc1NC(=O)CN1CCCCCC1	8.6	14.4	1.4	2.1	2.6	3.0	nt	nt
O=C(O)CC(c1ccccc1)N1C(=O)c2ccccc2C1=O (stereo not given)	-1.6	5.0	-2.7	-2.3	0.3	5.2	nt	nt
Cc1cc2nc3c(=O)[nH]c(=S)[nH]c3nc2cc1NC(=O)C(F)(F)F	-4.2	185.0*	?	+	+	0.0	184.8*	196.7*
CSc1cccc(Nc2ccc(S(=O)(=O)N3CCOCC3)cc2[N+](=O)[O-])c1	-0.2	1.0	nt	1.7	-0.1	1.3	nt	nt
Oc1ccc(Br)cc1/C=N/n1c(-c2ccccc2)n[nH]c1=S	-1.1	8.7	3.6	-9.0	-18.5	2.3	nt	nt
CN(CC(=O)Nc1sccc1C#N)C1CCCCC1	4.9	62.1*	-4.6	111.7*	61.0*	-4.9	21.5	23.4
COc1cc(O)c(C(C)=O)c(CC(=O)O)c1	4.6	12.9	-9.7	40.9*	12.9	3.8	20.2	34.5
c1ccc(Nc2ccccc2Nc2ccccn2)nc1	-24.3	141.3*	-0.2	98.2*	98.2*	-0.1	18.3	29.4
COc1ccc2c(c1)CCN1C2CCN2C(=O)CCC21 (stereo not given)	0.8	21.5	-6.0	56.1*	45.0*	3.8	18.9	16.1
CC1CCCC(NC(=O)Cn2c(Cl)nc3c2c(=O)n(C)c(=O)n3C)C1C (stereo not given)	0.6	-4.5	nt	nt	nt	1.2	nt	nt
COC(=O)CCCC1=CC2=CC(=O)C(C)(OC(=O)C3CCCC3)C(=O)C2=CO1 (stereo not given)	2.7	47.8*	-26.7*	62.5*	44.6*	-5.6	41.1*	62.6*
Cn1c(=O)c(NCCc2ccccc2)c2c3c(cccc31)C(=O)c1ccccc1-2	-11.1	+	?	+	+	-16.4	+	+
CCC(=O)OC1(C)C(=O)C=C2C=C(C3CC3)OC=C2C1=O (stereo not given)	5.3	38.8*	-13.5	63.3*	59.3*	-0.9	25.3	30.9
O=C(N/N=C/c1ccoc1)c1cc(O)cc(O)c1	0.3	0.4	-5.4	43.3*	21.2	2.8	24.8	56.2*
Nc1ccc2c(c1)C/C(=C/c1ccco1)C2=O	2.0	24.7	-45.2*	105.3*	60.4*	1.5	97.3*	106.1*
Cc1cc2ccccc2n1CCNC(=O)c1ccccc1	0.3	16.2	nt	26.1	24.5	3.5	nt	nt
SMILES	IDE cell inh	GLD-1 RNA inh	MEX-5 binding	MCL1-BIM inh	BCLXL inh	IDE cell activ	Bcl-xL conf	MCL1 inh confirm
COc1ccc(CCn2c(N)c(C(=O)NCc3ccco3)c3nc4ccccc4nc32)cc1	-3.2	-0.6	-0.9	1.9	3.1	3.8	nt	nt
Cc1ccc(/C=C2\SC(=S)N(/N=C/c3cc([N+](=O)[O-])ccc3O)C2=O)o1	-4.3	4.4	0.0	66.0*	26.9	1.7	30.7*	61.2*
O=C(NCC1CCCO1)c1ccc(F)c2ccccc12 (stereo not given)	-0.5	0.7	2.0	-1.4	5.8	3.1	nt	nt
O=C(CSc1ccc(-c2cccnc2)nn1)N1CCCc2ccccc21	3.2	-7.2	0.1	-2.4	3.0	nt	nt	nt
N#CC12C(N)=NC3(OCCO3)C1(C#N)C1=C(CCC1)NC2c1ccccc1 (stereo not given)	3.4	63.4*	-8.1	64.2*	34.8*	6.2	18.2	24.3
O=C(CSc1cccc[n+]1[O-])Nc1cccc(Oc2ccccc2)c1	4.0	2.9	-1.6	2.9	-0.8	-2.2	nt	nt
CN(C)c1ccc(O)c2c1CC1CC3[C@@H](N(C)C)C(=O)C(C(N)=O)=C(O)[C@]3(O)C(=O)C1=C2O (stereo not given in full)	3.4	3.4	-13.5	60.9*	14.5	7.9	25.7	67.2*
CC1(C)CNc2cc(N)ccc2S1	0.9	-17.9	-1.7	66.0*	25.3	1.3	31.9*	43.0*
N#CC1=C(N)SC(N)=C(C#N)C1c1ccoc1	14.6	21.4	-7.4	80.4*	67.2*	nt	4.0	-3.6
O=C(CCCl)N(Cc1nc2ccccc2c(=O)[nH]1)Cc1cccs1	-2.1	-1.3	0.5	1.2	2.5	6.4	nt	nt
O=C(NCCC1=CCCCC1)C(=O)NCCc1ccc(Cl)cc1	8.8	-12.9	-0.7	2.5	4.0	-1.4	nt	nt
CCOC(=O)Nc1ccc(C)cc1NC(=O)OCC	0.5	8.9	-0.8	-8.6	0.1	-0.4	nt	nt
Cc1ccc(C)n1-c1ccc(C(=O)O)cc1	1.5	5.5	-50.5*	44.7*	11.2	nt	21.4	40.8*
Cc1oc2cc(O)ccc2c(=O)c1-c1nncn1-c1ccccc1	5.4	112.9*	?	109.1*	113.3*	4.6	119.4*	139.4*
Cc1ccccc1S(=O)(=O)N(CC(O)CN1C(=O)NC(C)(C)C1=O)c1ccccc1 (stereo not given)	7.0	0.9	-0.9	0.5	8.6	2.1	nt	nt
CCc1sc(C(C2C(=O)CC(C)(C)CC2=O)C2C(=O)CC(C)(C)CC2=O)cc1[N+](=O)[O-]	-4.1	7.8	-4.0	43.0*	16.2	0.8	15.1	56.6*
CCCCNC(=S)Nc1ccc(OC)nc1	8.2	49.5*	-17.4	58.2*	56.0*	3.7	43.0*	51.5*
